Targets with a hit are over-represented here; the source holds about 8,800 in all. About 0.5% of all pairs of compound and target were hits.
Experiments:
Assay in all cases: log2 fold change, soluble protein after heating vs DMSO (PISA); higher = thermal stabilisation; K562 lysate, 10 uM; active = over 0.2 and 3.5 SD of the protein, either way, in both replicates (recomputed)
erlotinib = compound: C#Cc1cccc(Nc2ncnc3cc(OCCOC)c(OCCOC)cc23)c1 [erlotinib]
Outline: (§1)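 Quantification was by TMTpro 16plex LC-MS/MS with equalised channel sums, applied to the supernatant after 21,000xg for 90 min. Samples were crude K562 extract at 1 mg/mL protein in PBS pH 7.4 with 1 mM MgCl2, treated with 10 μM compound for 30 min, heated for 3 min across 48°C-58°C, pooled and brought to 0.5% NP-40 at 4°C. Values are log-two fold changes in thermal stability relative to solvent controls, from duplicates.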

[1] = compound: C/C(=N\NC(=O)C1=CC(=CC=C1)S(=O)(=O)N2CCOCC2)/C3=C(C=CC(=C3)Cl)O
Outline: as §1

[2] = compound: C1=CC(=CC=C1C2=NC3=C(N2)C=C(C=C3)C(=O)N)OC4=CC=C(C=C4)Cl
Outline: as §1

[3] = compound: C1=CC2=C(C=CC(=C2)/C=C\3/C(=O)NC(=NCC4=CC=CS4)S3)N=C1
Outline: as §1

[4] = compound: C1=CC2=NC=CN=C2C=C1/C=C/3\C(=O)NC(=O)S3
Outline: as §1

[5] = compound: C1=CC=C(C=C1)C2=NC(=C(N2)C3=CC=NC=C3)C4=CC(=C(C=C4)Cl)O
Outline: as §1

[6] = compound: C1=CC=C2C(=C1)C3=NNC4=CC=CC(=C43)C2=O
Outline: as §1

[7] = compound: C1CCN(C1)C(=O)NC2=CC=CC(=C2)NC3=NC=C(C(=N3)NCCC4=CN=CN4)Br
Outline: as §1

[8] = compound: C1CN(CCC1(CC2=CC=C(C=C2)Cl)N)C3=NC=NC4=C3C=CN4
Outline: as §1

IRAK-1-4 Inhibitor I = compound: C1COCCN1CCN2C3=CC=CC=C3N=C2NC(=O)C4=CC(=CC=C4)[N+](=O)[O-] [IRAK-1-4 Inhibitor I]
Outline: as §1

Measured: log2 fold change

MAT2B (UniProt Q9NZL9)
inactive: erlotinib -0.009 | [1] -0.004 | [2] -0.033 | [3] -0.014 | [4] -0.006 | [5] -0.01 | [6] 0.036 | [7] 0.015 | [8] -0.004 | IRAK-1-4 Inhibitor I 0.017

LYSMD3 (UniProt Q7Z3D4)
Chain of UniProt Q7Z3D4 (Q7Z3D4 whole entry, looked up): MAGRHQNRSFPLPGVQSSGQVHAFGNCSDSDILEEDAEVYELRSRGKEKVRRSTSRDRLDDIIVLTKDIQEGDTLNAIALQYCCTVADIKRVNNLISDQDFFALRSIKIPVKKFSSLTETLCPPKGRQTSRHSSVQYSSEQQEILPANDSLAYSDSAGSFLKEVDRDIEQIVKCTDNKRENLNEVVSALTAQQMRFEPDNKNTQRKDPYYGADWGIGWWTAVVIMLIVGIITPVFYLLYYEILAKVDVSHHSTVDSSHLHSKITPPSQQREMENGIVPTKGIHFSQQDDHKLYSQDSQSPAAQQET
inactive: erlotinib -0.067 | [1] -0.051 | [2] 0.044 | [3] 0.069 | [4] 0.05 | [5] 0.007 | [6] -0.11 | [7] 0.037 | [8] 0 | IRAK-1-4 Inhibitor I -0.01

MBD2 (UniProt Q9UBB5)
inactive: erlotinib 0.013 | [1] -0.933 | [2] -0.003 | [3] 0.05 | [4] -0.016 | [5] 0.094 | [6] 0.023 | [7] -0.069 | [8] -0.011 | IRAK-1-4 Inhibitor I 0.016

LSM8 (UniProt O95777)
active: [4] 0.423
inactive: erlotinib -0.034 | [1] 0.003 | [2] -0.003 | [3] 0.027 | [5] -0.026 | [6] 0.066 | [7] -0.008 | [8] -0.021 | IRAK-1-4 Inhibitor I 0.028

KIF2C (UniProt Q99661)
Chain of UniProt Q99661 (Q99661 whole entry, looked up): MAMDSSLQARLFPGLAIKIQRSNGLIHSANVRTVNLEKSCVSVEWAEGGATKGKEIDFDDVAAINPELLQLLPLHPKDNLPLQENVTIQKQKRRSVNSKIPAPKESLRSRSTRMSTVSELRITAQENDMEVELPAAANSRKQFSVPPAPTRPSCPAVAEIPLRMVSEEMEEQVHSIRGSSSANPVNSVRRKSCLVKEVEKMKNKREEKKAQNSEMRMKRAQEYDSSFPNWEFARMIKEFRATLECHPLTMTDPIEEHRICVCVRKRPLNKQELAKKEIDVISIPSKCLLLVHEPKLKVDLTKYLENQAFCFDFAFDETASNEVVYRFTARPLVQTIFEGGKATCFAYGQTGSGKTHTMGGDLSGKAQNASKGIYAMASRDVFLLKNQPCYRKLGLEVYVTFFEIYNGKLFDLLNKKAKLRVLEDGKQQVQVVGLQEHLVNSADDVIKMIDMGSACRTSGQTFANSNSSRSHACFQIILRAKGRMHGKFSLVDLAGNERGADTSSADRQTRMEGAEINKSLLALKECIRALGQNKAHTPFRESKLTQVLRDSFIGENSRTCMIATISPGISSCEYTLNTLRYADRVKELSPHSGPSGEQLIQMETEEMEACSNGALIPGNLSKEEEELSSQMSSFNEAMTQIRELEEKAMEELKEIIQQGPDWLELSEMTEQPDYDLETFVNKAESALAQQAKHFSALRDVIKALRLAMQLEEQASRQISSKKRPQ
inactive: erlotinib 0.019 | [1] 0.033 | [2] -0.008 | [3] -0.01 | [4] -0.008 | [5] 0.002 | [6] -0.033 | [7] 0.015 | [8] -0.006 | IRAK-1-4 Inhibitor I -0.019

KIF14 (UniProt Q15058)
inactive: erlotinib 0.031 | [1] -0.06 | [2] 0.016 | [3] -0.04 | [4] -0.176 | [5] 0.01 | [6] -0.032 | [7] -0.002 | [8] 0.008 | IRAK-1-4 Inhibitor I -0.014

MAPK6 (UniProt Q16659)
inactive: erlotinib -0.004 | [1] 0.036 | [2] 0.019 | [3] 0.006 | [4] 0.015 | [5] 0.001 | [6] 0.069 | [7] 0.068 | [8] 0.015 | IRAK-1-4 Inhibitor I -0.027

MLST8 (UniProt Q9BVC4)
inactive: erlotinib 0.038 | [1] 0.008 | [2] -0.041 | [3] 0.015 | [4] 0.012 | [5] 0.015 | [6] 0.002 | [7] -0.091 | [8] 0.033 | IRAK-1-4 Inhibitor I -0.001

MED10 (UniProt Q9BTT4)
inactive: erlotinib 0.049 | [1] -0.077 | [2] 0.044 | [3] 0.028 | [4] -0.149 | [5] -0.015 | [6] 0.029 | [7] 0.102 | [8] 0.101 | IRAK-1-4 Inhibitor I -0.022

MAST2 (UniProt Q6P0Q8)
Chain of UniProt Q6P0Q8 (Q6P0Q8 whole entry, looked up): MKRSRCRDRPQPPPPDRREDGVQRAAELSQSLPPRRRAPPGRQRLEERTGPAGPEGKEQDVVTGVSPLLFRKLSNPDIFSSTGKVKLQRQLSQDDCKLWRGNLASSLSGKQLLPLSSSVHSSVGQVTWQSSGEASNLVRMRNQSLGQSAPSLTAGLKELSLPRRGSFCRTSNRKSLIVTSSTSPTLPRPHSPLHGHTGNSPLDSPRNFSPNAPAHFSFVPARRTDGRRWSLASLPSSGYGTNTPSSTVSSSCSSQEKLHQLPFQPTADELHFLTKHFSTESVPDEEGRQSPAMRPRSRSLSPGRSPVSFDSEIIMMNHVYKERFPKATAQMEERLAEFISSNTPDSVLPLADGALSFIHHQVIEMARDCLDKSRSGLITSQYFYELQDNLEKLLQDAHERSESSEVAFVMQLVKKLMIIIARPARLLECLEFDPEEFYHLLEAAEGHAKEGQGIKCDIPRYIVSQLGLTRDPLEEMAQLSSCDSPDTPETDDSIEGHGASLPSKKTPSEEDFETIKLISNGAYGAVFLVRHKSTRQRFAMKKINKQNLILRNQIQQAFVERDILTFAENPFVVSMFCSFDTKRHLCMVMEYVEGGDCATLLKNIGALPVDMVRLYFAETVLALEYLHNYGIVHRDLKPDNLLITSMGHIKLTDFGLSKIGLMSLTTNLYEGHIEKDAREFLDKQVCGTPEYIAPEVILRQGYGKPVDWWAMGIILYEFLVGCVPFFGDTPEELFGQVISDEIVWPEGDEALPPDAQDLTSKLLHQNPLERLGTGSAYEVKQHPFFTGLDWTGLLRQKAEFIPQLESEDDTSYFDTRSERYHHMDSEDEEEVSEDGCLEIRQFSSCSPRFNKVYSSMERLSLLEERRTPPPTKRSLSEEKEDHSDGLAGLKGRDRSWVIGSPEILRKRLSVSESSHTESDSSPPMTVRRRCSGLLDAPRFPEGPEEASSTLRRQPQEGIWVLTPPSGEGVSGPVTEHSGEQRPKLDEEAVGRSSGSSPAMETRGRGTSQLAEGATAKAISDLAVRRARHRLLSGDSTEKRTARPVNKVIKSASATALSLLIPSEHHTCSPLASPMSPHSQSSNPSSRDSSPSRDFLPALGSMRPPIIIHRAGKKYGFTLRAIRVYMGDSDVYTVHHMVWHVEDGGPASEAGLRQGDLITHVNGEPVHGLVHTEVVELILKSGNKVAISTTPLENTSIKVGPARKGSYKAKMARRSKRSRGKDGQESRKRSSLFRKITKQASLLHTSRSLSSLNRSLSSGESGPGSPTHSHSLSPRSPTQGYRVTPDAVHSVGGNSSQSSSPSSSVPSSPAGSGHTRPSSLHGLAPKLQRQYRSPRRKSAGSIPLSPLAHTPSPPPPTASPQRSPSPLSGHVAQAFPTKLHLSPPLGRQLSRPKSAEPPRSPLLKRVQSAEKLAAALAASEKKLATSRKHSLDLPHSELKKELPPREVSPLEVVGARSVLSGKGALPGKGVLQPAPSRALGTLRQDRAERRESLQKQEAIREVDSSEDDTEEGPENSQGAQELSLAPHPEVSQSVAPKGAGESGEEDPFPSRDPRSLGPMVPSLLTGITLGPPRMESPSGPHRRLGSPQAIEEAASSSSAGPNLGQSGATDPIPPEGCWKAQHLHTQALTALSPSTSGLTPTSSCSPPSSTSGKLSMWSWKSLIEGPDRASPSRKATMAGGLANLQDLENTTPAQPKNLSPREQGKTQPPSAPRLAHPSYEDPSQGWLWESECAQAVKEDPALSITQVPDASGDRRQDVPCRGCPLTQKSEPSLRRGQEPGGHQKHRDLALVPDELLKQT
inactive: erlotinib 0.044 | [1] -0.054 | [2] 0.142 | [3] 0.003 | [5] -0.03 | [6] 0.099 | [7] 0.038 | [8] -0.046 | IRAK-1-4 Inhibitor I 0.073
active: [4] -0.588

MICU1 isoform 3 (UniProt Q9BPX6)
Chain of UniProt Q9BPX6 (Q9BPX6 whole entry, looked up): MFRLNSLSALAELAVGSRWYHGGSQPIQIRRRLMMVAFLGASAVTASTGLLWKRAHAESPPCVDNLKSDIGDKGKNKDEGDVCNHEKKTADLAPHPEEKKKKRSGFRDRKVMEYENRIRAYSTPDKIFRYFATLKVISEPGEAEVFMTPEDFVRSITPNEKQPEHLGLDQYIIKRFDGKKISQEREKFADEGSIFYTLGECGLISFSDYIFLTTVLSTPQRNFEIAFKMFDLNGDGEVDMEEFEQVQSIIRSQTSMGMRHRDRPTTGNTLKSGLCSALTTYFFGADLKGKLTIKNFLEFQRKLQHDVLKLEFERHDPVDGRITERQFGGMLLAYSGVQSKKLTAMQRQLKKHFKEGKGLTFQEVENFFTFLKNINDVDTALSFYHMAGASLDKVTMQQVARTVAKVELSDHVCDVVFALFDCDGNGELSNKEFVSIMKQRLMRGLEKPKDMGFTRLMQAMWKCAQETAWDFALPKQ
inactive: erlotinib 0.009 | [1] 0.049 | [2] -0.029 | [3] -0.017 | [4] -0.012 | [5] -0.047 | [6] 0.001 | [7] 0.016 | [8] 0.012 | IRAK-1-4 Inhibitor I 0.024

MARK3 (UniProt P27448)
Chain of UniProt P27448 (P27448 whole entry, looked up): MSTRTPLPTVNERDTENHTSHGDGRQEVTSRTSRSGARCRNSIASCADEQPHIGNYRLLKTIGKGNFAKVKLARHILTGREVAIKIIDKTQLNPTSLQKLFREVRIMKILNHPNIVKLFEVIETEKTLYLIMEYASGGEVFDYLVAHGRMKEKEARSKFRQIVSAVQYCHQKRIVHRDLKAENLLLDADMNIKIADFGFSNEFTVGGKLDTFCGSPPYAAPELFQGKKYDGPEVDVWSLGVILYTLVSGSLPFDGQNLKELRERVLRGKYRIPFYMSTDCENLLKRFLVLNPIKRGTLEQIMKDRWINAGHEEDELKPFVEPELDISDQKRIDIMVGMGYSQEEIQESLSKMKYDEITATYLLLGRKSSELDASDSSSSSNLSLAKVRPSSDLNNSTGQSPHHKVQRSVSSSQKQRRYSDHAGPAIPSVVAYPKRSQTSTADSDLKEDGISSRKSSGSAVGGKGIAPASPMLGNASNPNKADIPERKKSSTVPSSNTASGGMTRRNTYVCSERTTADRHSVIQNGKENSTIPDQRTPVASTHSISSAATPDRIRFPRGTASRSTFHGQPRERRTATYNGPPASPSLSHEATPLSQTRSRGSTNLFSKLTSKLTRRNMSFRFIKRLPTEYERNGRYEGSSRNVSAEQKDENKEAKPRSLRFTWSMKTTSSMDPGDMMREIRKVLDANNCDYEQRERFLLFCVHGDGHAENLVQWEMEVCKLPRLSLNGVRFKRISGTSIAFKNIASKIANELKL
inactive: erlotinib 0.089 | [1] -0.074 | [2] -0.007 | [3] 0.07 | [4] -0.051 | [5] 0.016 | [6] -0.218 | [7] -0.213 | [8] -0.023 | IRAK-1-4 Inhibitor I -0.035

KLC4 isoform 3 (UniProt Q9NSK0)
inactive: erlotinib 0 | [1] -0.017 | [2] 0.05 | [3] 0 | [4] 0 | [5] 0.018 | [6] -0.029 | [7] -0.056 | [8] 0.007 | IRAK-1-4 Inhibitor I -0.021

MORC3 (UniProt Q14149)
inactive: erlotinib 0.02 | [1] -0.047 | [2] -0.005 | [3] 0.01 | [4] -0.025 | [5] 0.034 | [6] -0.033 | [7] -0.029 | [8] 0.002 | IRAK-1-4 Inhibitor I -0.011

KIFC3 isoform 6 (UniProt Q9BVG8)
inactive: erlotinib 0.091 | [1] 0.069 | [2] 0.14 | [3] 0.004 | [4] 0.076 | [6] -0.077 | [7] -0.103 | [8] 0.158

MAPK9 (UniProt P45984)
inactive: erlotinib -0.001 | [1] 0.017 | [2] -0.018 | [3] -0.015 | [4] 0.014 | [5] 0.068 | [7] 0.061 | [8] -0.032 | IRAK-1-4 Inhibitor I -0.014
active: [6] 0.393

LDAH isoform 2 (UniProt Q9H6V9)
inactive: erlotinib -0.017 | [1] -0.015 | [2] -0.057 | [3] -0.023 | [4] 0.005 | [5] -0.01 | [6] -0.021 | [7] -0.032 | [8] 0 | IRAK-1-4 Inhibitor I 0.029

MDM2 isoform 11 (UniProt Q00987)
inactive: erlotinib 0.108 | [1] -0.039 | [2] 0.037 | [3] -0.071 | [4] 0.021 | [5] 0.084 | [6] 0.04 | IRAK-1-4 Inhibitor I 0.151

MIPEP (UniProt Q99797)
inactive: erlotinib -0.048 | [1] -0.06 | [2] 0.005 | [3] 0.021 | [4] 0.019 | [5] -0.029 | [6] -0.008 | [7] 0.006 | [8] 0.005 | IRAK-1-4 Inhibitor I -0.004

LARS2 (UniProt Q15031)
inactive: erlotinib 0.027 | [1] 0.033 | [3] -0.012 | [4] -0.041 | [5] 0.014 | [6] 0.029 | [7] 0.03 | [8] 0.039 | IRAK-1-4 Inhibitor I -0.021
active: [2] 0.549

MRPL15 (UniProt Q9P015)
inactive: erlotinib 0.037 | [1] -0.16 | [2] 0.051 | [3] -0.026 | [4] -0.055 | [5] -0.017 | [6] 0.004 | [7] -0.023 | [8] -0.016 | IRAK-1-4 Inhibitor I 0.034

KLHL12 isoform 2 (UniProt Q53G59)
inactive: erlotinib -0.051 | [1] 0.021 | [2] 0.004 | [3] 0.053 | [4] 0.165 | [5] -0.134 | [6] 0.04 | IRAK-1-4 Inhibitor I 0.046

MAP2K5 (UniProt Q13163)
inactive: erlotinib 0.16 | [1] 0.153 | [2] -0.024 | [3] 0.142 | [4] -0.097 | [5] -0.015 | [6] 0.06 | [7] -0.007 | [8] -0.024 | IRAK-1-4 Inhibitor I 0.144

LSS (UniProt P48449)
Chain of UniProt P48449 (P48449 whole entry, looked up): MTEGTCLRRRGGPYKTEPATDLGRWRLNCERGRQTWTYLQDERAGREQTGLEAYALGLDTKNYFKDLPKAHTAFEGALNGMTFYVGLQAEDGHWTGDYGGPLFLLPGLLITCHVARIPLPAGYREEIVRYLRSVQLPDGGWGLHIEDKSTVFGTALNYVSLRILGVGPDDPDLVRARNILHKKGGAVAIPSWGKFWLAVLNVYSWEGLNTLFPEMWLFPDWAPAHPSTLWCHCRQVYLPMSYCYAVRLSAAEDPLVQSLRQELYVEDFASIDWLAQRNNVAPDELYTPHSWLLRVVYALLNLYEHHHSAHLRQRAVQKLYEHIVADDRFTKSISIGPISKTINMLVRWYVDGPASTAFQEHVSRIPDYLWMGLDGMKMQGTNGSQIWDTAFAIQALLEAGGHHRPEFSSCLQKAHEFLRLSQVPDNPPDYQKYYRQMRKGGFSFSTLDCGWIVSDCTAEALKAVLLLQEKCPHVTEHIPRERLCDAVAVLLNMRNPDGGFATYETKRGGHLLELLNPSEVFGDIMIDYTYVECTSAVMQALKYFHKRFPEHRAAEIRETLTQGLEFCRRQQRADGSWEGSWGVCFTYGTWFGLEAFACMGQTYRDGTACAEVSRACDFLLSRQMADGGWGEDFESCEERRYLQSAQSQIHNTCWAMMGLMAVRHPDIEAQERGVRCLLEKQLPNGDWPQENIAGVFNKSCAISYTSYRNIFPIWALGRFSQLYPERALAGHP
inactive: erlotinib -0.023 | [1] 0.057 | [2] 0.001 | [3] 0.053 | [4] -0.005 | [5] 0.037 | [6] -0.006 | [7] -0.094 | [8] 0.019 | IRAK-1-4 Inhibitor I 0

MAPK14 isoform 2 (UniProt Q16539)
inactive: erlotinib -0.004 | [1] 0.011 | [2] -0.049 | [3] 0.016 | [4] 0.017 | [5] 0.633 | [6] -0.045 | [7] -0.02 | [8] 0.059 | IRAK-1-4 Inhibitor I -0.015

MAP4K5 (UniProt Q9Y4K4)
inactive: erlotinib 0.032 | [1] -0.169 | [2] -0.025 | [3] -0.019 | [4] -0.002 | [5] 0.039 | [7] 0.089 | [8] -0.04 | IRAK-1-4 Inhibitor I -0.001

MAP1S (UniProt Q66K74)
inactive: erlotinib 0.027 | [1] 0 | [2] -0.023 | [3] -0.016 | [4] -0.018 | [5] 0.003 | [6] -0.027 | [7] -0.044 | [8] 0.005 | IRAK-1-4 Inhibitor I 0.01

MITD1 (UniProt Q8WV92)
inactive: erlotinib -0.016 | [1] 0.025 | [2] -0.019 | [3] 0.021 | [4] 0.014 | [5] -0.072 | [6] -0.016 | [7] -0.047 | [8] -0.02 | IRAK-1-4 Inhibitor I -0.033

MPZL1 (UniProt O95297)
Chain of UniProt O95297 (O95297 whole entry, looked up): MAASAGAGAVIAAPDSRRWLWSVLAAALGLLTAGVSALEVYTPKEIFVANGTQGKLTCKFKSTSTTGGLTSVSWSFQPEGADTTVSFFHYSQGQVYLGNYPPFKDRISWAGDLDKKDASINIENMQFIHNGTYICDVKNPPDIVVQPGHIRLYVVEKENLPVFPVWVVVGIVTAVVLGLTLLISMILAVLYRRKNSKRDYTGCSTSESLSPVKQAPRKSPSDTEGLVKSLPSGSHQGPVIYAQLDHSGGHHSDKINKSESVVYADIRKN
inactive: erlotinib -0.057 | [1] 0.068 | [2] -0.036 | [3] 0.003 | [4] -0.042 | [5] 0.017 | [6] -0.005 | [7] 0.015 | [8] -0.04 | IRAK-1-4 Inhibitor I 0.015

MAPK3 (UniProt P27361)
inactive: erlotinib 0 | [1] 0.02 | [2] 0 | [3] -0.025 | [4] 0.031 | [5] 0.01 | [6] 0.052 | [7] 0.021 | [8] 0.055 | IRAK-1-4 Inhibitor I 0.049

Reference: the supplement of paper PMC10849652
